Experiment in all cases: yeast three-hybrid, YBZ-1, SC-Leu-His + 0.5 mM 3-AT, 4 days
Holding throughout (conditions): tags: N-Gal4 AD-HA kept; label: inside an RPR1-promoter hybrid RNA with tandem MS2 sites; ssRNA

For one assay, the target named is PUM1 PUF domain R8-KHF (Homo sapiens, UniProt Q14671 828-1176, N1122K;Y1123H;Q1126F). An outline of the steps:
(§1)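 Pumilio-1 PUF domain libraries, randomized (NNK) at the three base-contacting residues of each repeat, were co-expressed with matching RNA elements from a centromeric plasmid in strain YBZ-1 (LexA–MS2 coat fusion, HIS3 reporter). Transformants were plated on SC-Leu (input) and SC-Leu-His + 0.5 mM 3-AT (selection) for four days, and repeat regions were PCR-amplified and Illumina-sequenced. The interaction score is the log2 change in variant frequency from input to selection, with pseudocount 1 where absent.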

Another assay deals with PUM1 PUF domain R3-DNE (Homo sapiens, UniProt Q14671 828-1176, C935D;R936N;Q939E). An outline of the steps: as §1
Chain of PUM1 PUF domain R3-DNE (Q14671 828-1176 C935D/R936N/Q939E): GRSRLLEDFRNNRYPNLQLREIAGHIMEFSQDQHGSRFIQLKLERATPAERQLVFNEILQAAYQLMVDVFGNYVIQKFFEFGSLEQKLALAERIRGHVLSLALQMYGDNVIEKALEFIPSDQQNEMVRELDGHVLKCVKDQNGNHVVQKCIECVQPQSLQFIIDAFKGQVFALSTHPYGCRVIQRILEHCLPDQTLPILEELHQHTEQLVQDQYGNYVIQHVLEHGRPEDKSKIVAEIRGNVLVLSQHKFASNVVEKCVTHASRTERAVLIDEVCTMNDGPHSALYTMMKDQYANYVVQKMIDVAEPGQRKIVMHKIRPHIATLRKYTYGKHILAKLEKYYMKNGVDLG
Another assay has as its target PUM1 PUF domain R3-YRG (Homo sapiens, UniProt Q14671 828-1176, C935Y;Q939G). A digest of the protocol: as §1
Another assay deals with PUM1 PUF domain R5-RSN (Homo sapiens, UniProt Q14671 828-1176, C1007R;R1008S;Q1011N). An outline of the steps: as §1
The target of a further assay is PUM1 PUF domain R5-RAI (Homo sapiens, UniProt Q14671 828-1176, C1007R;R1008A;Q1011I). An outline of the steps:
as §1

The target of a further assay is T1, PUM1 PUF domain R6-LFC (Homo sapiens, UniProt Q14671 828-1176, N1043L;Y1044F;Q1047C).
T1 sequence: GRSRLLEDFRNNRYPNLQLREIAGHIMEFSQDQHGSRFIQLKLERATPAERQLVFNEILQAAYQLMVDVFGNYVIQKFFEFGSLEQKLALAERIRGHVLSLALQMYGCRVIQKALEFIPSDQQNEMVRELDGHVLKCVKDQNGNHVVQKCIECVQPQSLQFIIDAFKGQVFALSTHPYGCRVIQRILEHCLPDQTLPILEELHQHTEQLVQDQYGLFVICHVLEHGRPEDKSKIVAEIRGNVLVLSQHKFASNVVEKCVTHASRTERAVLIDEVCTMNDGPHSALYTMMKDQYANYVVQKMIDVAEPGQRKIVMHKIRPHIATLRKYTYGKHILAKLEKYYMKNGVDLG
An outline of the steps: as §1

The target of another assay is PUM1 PUF domain R8-KYP (Homo sapiens, UniProt Q14671 828-1176, N1122K;Q1126P). A digest of the protocol:
as §1

A further assay concerns the target PUM1 PUF domain R4-RGY (Homo sapiens, UniProt Q14671 828-1176, N971R;H972G;Q975Y). A digest of the protocol: as §1
Another assay deals with PUM1 PUF domain R3-KPG (Homo sapiens, UniProt Q14671 828-1176, C935K;R936P;Q939G). An outline of the steps:
as §1

In assay [1] the target is PUM1 PUF domain R3-THE R4-TFR R7-NPG (Homo sapiens, UniProt Q14671 828-1176, C935T;R936H;Q939E;N971T;H972F;Q975R;S1079N;N1080P;E1083G). An outline of the steps:
as §1

Chain of PUM1 PUF domain R5-RAI (Q14671 828-1176 C1007R/R1008A/Q1011I): as the sequence (Q14671 828-1176 C935D/R936N/Q939E) above, with D108C, N109R, E112Q, C180R, R181A, Q184I counted along it
Chain of PUM1 PUF domain R3-YRG (Q14671 828-1176 C935Y/Q939G): as the sequence (Q14671 828-1176 C935D/R936N/Q939E) above, with D108Y, N109R, E112G counted along it
Chain of PUM1 PUF domain R3-THE R4-TFR R7-NPG (Q14671 828-1176 C935T/R936H/Q939E/N971T/H972F/Q975R/S1079N/N1080P/E1083G): as the sequence (Q14671 828-1176 C935D/R936N/Q939E) above, with D108T, N109H, N144T, H145F, Q148R, S252N, N253P, E256G counted along it

Take “GGCUAGAACUAGUGGAUCCCCCGGCGCCCGGCGGCUCGAGCCCGGGUAAGGGUAAAUAGUCUGCAUGCCGCCGGGCGCCAUGCCUGCAGGUCGACUCUAGAAAACAUG”: the binding signal with PUM1 PUF domain R8-KHF is 2.25 log2 enrichment (interaction score).

With “GGCUAGAACUAGUGGAUCCCCCGGCGCCCGGCGGCUCGAGCCCGGGUAAGUGUAAGUAGUCUGCAUGCCGCCGGGCGCCAUGCCUGCAGGUCGACUCUAGAAAACAUG”, the binding signal is 3.35 log2 enrichment (interaction score) with PUM1 PUF domain R3-DNE and 3.84 log2 enrichment (interaction score) with PUM1 PUF domain R3-YRG.

Take “GGCUAGAACUAGUGGAUCCCCCGGCGCCCGGCGGCUCGAGCCCGGGUAAGUGUCAAUAGUCUGCAUGCCGCCGGGCGCCAUGCCUGCAGGUCGACUCUAGAAAACAUG”: the binding signal with PUM1 PUF domain R5-RSN is 3.76 log2 enrichment (interaction score); with PUM1 PUF domain R5-RAI, 0.78 log2 enrichment (interaction score).

Regarding “GGCUAGAACUAGUGGAUCCCCCGGCGCCCGGCGGCUCGAGCCCGGGUAAGUGUUAAUAGUCUGCAUGCCGCCGGGCGCCAUGCCUGCAGGUCGACUCUAGAAAACAUG”, the values for the binding signal in the assay with PUM1 PUF domain R5-RSN and with PUM1 PUF domain R5-RAI were 3.26 log2 enrichment (interaction score) and 2.49 log2 enrichment (interaction score), respectively.

As for “GGCUAGAACUAGUGGAUCCCCCGGCGCCCGGCGGCUCGAGCCCGGGUAAGUGUAAAUAGUCUGCAUGCCGCCGGGCGCCAUGCCUGCAGGUCGACUCUAGAAAACAUG”, the binding signal was 3.09 log2 enrichment (interaction score) with PUM1 PUF domain R6-LFC, 0.8 log2 enrichment (interaction score) with PUM1 PUF domain R5-RSN, 4.91 log2 enrichment (interaction score) with PUM1 PUF domain R8-KYP and 5.07 log2 enrichment (interaction score) with PUM1 PUF domain R4-RGY.

Regarding “GGCUAGAACUAGUGGAUCCCCCGGCGCCCGGCGGCUCGAGCCCGGGUAAGUGUAAUUAGUCUGCAUGCCGCCGGGCGCCAUGCCUGCAGGUCGACUCUAGAAAACAUG”, the binding signal in the assay with PUM1 PUF domain R3-KPG is 4.43 log2 enrichment (interaction score).

Consider “GGCUAGAACUAGUGGAUCCCCCGGCGCCCGGCGGCUCGAGCCCGGGUAAGUUUACGUAGUCUGCAUGCCGCCGGGCGCCAUGCCUGCAGGUCGACUCUAGAAAACAUG”, for which the binding signal in assay [1] was 5.28 log2 enrichment (interaction score).

The record behind these values is paper PMC8384837, “Expanding the binding specificity for RNA recognition by a PUF domain”.
